Screening data (PubChem BioAssay)
L3MBTL1 block = blocks human L3MBTL1; Potency, µM (top dose mostly 57.1 µM), for the others: at the highest dose activity, negative = inhibition, hits mostly inhibitors; AlphaScreen L3MBTL1–H3K9me1 peptide binding; hit rate 0.66% among 230,000; Q9Y468; further: nearly all actives have a fitted effect of over 60% in size
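First, the protein-peptide complex forms for 30 min at room temperature (L3MBTL1 50 nM, biotinylated H3K9me1 peptide 75 nM). Next, compounds are pin-transferred and incubated 30 min. Finally, AlphaScreen beads are added and read after 30 min.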
BLM inh = inhibitors of human Bloom syndrome helicase BLM | hit rate 0.2% among 350,000 | recombinant BLM DNA unwinding, fluorescence dequenching | Potency, µM (titrated, usually from 56.1 µM), inactives show top-dose activity change, negative = inhibition, usual class: inhibitors | P54132;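 further: plate controls were vehicle for no effect and no enzyme for full effect; nearly all actives have a fitted effect of over 35% in size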
KDM4E inh = blocks human JMJD2E demethylase activity; B2RXH2; JMJD2E catalytic domain, FDH-coupled NADH fluorescence (FDH is formaldehyde dehydrogenase); Potency, µM (doses to about 57.1 µM), for the others: at the top dose activity change, negative = inhibition, actives largely listed as inhibitors; hit rate 1.6% among 230,000; AID 2147; active means well fitted inhibition curve with a large enough effect, not every such curve was filed as active; inconclusive means small, poorly fitted or top-dose-only effect, or another doubt; inactive means no such curve, though single readings can be large or run the other way;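 further: 0% = wells with enzyme and -100% = buffer wells without enzyme; nearly all actives have a fitted effect of over 50% in size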
Target sequence (B2RXH2 1-337 limits assumed): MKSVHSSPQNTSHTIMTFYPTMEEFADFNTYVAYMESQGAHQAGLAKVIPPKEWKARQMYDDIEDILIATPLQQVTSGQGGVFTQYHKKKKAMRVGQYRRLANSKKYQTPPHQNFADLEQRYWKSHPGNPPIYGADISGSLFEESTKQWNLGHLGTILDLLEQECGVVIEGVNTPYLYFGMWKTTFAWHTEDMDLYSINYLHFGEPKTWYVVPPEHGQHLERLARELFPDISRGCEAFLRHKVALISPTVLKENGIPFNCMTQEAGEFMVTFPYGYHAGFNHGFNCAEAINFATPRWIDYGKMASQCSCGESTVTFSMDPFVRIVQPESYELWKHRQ
RECQ1 helicase = inhibitors of human RECQ1 DNA helicase; Potency, µM (series often up to 57.3 µM), inactives show top-dose activity, negative = inhibition, actives largely listed as inhibitors; AID 2549; hit rate 0.54% among 240,000; P46063; RECQ1 DNA unwinding, red fluorescence kinetic read;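 further: plate controls were vehicle for no effect and no enzyme for full effect; nearly all actives have a fitted effect of over 30% in size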
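50 nM RECQ1T1 preincubated 15 min with compound in Tris pH 8.0 buffer with MgCl2, DTT, Tween-20 and 2.5 ug/ml poly(dI-dC); started with 200 nM TAMRA/BHQ-2 forked duplex and 2 mM ATP. Unwinding read as fluorescence (525/598 nm), two reads 2 h apart.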
APEX1 inh = APE1 (human) endonuclease inhibition. P27695. recombinant APE1, TAMRA/BHQ-2 abasic DNA cleavage fluorescence. Potency, µM (titrated, usually from 65.8 µM), without a hit: at the highest dose activity change, negative = inhibition, usual class: inhibitors. hit rate 0.35% among 350,000;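 further: plate controls were vehicle for no effect and reference inhibitor for full effect; nearly all actives have a fitted effect of over 55% in size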
Target sequence (P27695 whole entry, looked up): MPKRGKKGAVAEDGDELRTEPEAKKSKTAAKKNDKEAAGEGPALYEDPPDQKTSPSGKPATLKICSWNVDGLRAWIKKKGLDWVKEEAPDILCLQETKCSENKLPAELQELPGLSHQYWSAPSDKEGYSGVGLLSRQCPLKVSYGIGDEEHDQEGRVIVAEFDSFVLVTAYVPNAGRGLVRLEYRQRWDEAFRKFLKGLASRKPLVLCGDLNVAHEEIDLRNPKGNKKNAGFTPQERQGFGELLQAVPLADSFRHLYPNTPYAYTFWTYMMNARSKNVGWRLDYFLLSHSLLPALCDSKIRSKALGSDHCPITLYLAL
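0.75 nM APE1 + cpd, 15 min RT; start w/ 50 nM TAMRA/BHQ-2 THF-abasic dsDNA; kinetic fluor 525/598 nm ×3 reads @60 s; Δ(read3−read1); normalized to DMSO and NSC13755 control wells.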
TDP1 block = blocks human tyrosyl-DNA phosphodiesterase 1. Q9NUW8. recombinant TDP1, AlphaScreen DNA substrate cleavage. Potency, µM (doses to about 130 µM), for inactives: at the highest dose activity change, negative = inhibition, actives largely listed as inhibitors. hit rate 0.28% among 350,000. AID 485290; further: nearly all actives have a fitted effect of over 40% in size
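AlphaScreen read-out: signal falls as enzyme removes the 3' tyrosine-FITC from a 5'-biotinylated DNA oligo (15 nM, 5 min, RT). Enzyme was E. coli-made recombinant Tdp1 at 1 nM, exposed to compound for 15 min beforehand; beads 10 ug/ml, 10 min.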
The depositor's hits bear a star; i = inactive; ? = inconclusive; · = no result shown; ! = repeats disagree; [ ] = remark or other dose. Many of the other results were omitted from the sample, so hits are more common in it than they were. Unless noted, the call rests on the fitted dose curve; in most records, active means well fitted curve in the direction sought with a large enough effect; inconclusive means small, poorly fitted or top-dose-only effect, or another doubt; inactive means no such curve, though single readings can be large; an effect the other way counts as inactive or inconclusive. Unless noted, on the % scale 0 is the no-effect control and ±100 the full control effect; potency means the concentration at half of the fitted maximal effect.

SMILES | L3MBTL1 block | BLM inh | KDM4E inh | RECQ1 helicase | APEX1 inh | TDP1 block
Cc1cc(C)n(CCC(=O)N/N=C/c2ccc(O)cc2O)n1 | 20.2% | -8.2% | 14.1µM* | -11.3% | 2.1% | 4.2%
COc1ccc(-c2cc(C(F)(F)F)nc(SCCC(=O)Nc3cc(C)on3)n2)cc1 | · | 5.0% | 22.4µM* | -7.7% | 1.2% | -8.2%
CC1OC(OCC2OC(Oc3c(-c4ccc(O)c(O)c4)oc4cc(O)cc(O)c4c3=O)C(O)C(O)C2O)C(O)C(O)C1O (centres undefined) | · | 0.2% | 11.2µM* | i | ? | 4.8%
COc1cc(NS(=O)(=O)c2ccc(-c3cc(C)no3)cc2)cc(OC)c1 | · | -3.5% | · | · | · | 5.6%
OC1OC[C@H](O)[C@H](O)[C@H]1O (some centres undefined) | · | -0.5% | · | -1.5% | ? | 8.9%
O=C(O)c1ccccn1 | 14.1µM* | -10.5% | · | · | -9.8% | -2.1%
CC1O[C@@H](OC2C(COC3OC(CO)C(O)[C@H](O)C3O)OC(OC3CC[C@]4(C)C(CC[C@@]5(C)[C@@H]4CC=C4[C@@H]6CC(C)(C)CC[C@]6(CO)C(O)C[C@]45C)C3(C)C)C(O)C2O)C(O)C(O)C1O (some centres undefined) | -8.2% | · | · | · | -19.0% | 0.6%
O=c1[nH]c2ccc(S(=O)(=O)N3CCN(S(=O)(=O)c4c(F)cccc4F)CC3)cc2[nH]c1=O | · | · | · | · | · | 44.7µM*
C/C(=N\N1C(=O)c2ccccc2NC1c1ccco1)c1ccccc1O (centres undefined) | 2.1%[11.4 µM] | -8.3% | 22.4µM* | -6.4% | -0.2% | 2.6%
COc1ccc(C(=O)Nc2nc3c(s2)Cc2cc(OC)ccc2-3)cc1 | -23.6% | ? | -6.5% | 16.8% | ? | 2.1%
CCOc1ccc(C=NNc2ccc(S(=O)(=O)Nc3ccccc3C(=O)O)cc2[N+](=O)[O-])cc1 | 15.8µM* | · | · | · | -41.5% | -12.7%
CC(C)CCNC(=O)C(=O)Nc1c2c(nn1-c1ccc(Cl)cc1)CSC2 | · | -1.4% | · | · | · | 10.4%
CCc1cc(=O)oc2c(CN3CCCC3)c(O)c(Cl)cc12 | · | 1.6% | ? | i | 12.1% | 9.3%
CC[C@H]1OC(=O)[C@H](C)C(=O)[C@H](C)[C@@H](OC2O[C@H](C)C[C@H](N(C)C)[C@@H]2O)[C@@](C)(OC)C[C@@H](C)C(=O)[C@@H](C)C2N(CCCCn3cnc(-c4cccnc4)c3)C(=O)O[C@@]21C (some centres undefined) | · | -10.6% | · | · | · | ·
CCOC(C)(C)C | · | · | · | 10.7% | 5.7% | 8.2%
Cc1cccc(NS(=O)(=O)c2ccc3c(c2)CC(C)N3C(=O)C2CCC2)c1C (centres undefined) | · | -5.7% | · | · | · | 8.7%
c1cc2[nH]snc2c2nc(C3CC3)nc12 | -0.2% | -0.8% | 20µM* | 17.2% | 2.1% | 1.9%
CC(C)C(=O)N(c1cc2sc(=O)oc2c2ccccc12)S(=O)(=O)c1cccs1 | · | -7.9% | 10µM* | -5.5% | -3.0% | 8.1%
NCCO | · | · | · | -0.9% | 1.0% | 7.6%
CCOC(=O)C1=C(CS(=O)(=O)c2ccc(F)c(C)c2)NC(=O)NC1c1ccc(O)c(O)c1 (centres undefined) | -7.2% | -12.3% | 14.1µM* | -26.4% | -10.4% | ?
COc1ccc(NC(=O)c2cc(S(=O)(=O)N3CCCC(C)C3)cn2C)c(OC)c1 (centres undefined) | · | -9.7% | · | · | · | 5.3%
COc1ccc(C(=O)C2C(=O)C(=O)N(Cc3ccco3)C2c2cccs2)cc1 (centres undefined) | · | · | · | · | · | 2.9%
CCN(Cc1ccncc1)Cc1c(O)ccc2cc(Br)ccc12 | -17.0% | -0.5% | 7.08µM* | -16.4% | -2.9% | 10.7%
CCc1ccc(CN2C(=O)c3ccccc3C2C(=O)NCCc2ccc(OC)c(OC)c2)cc1 (centres undefined) | · | -1.3% | · | · | · | 10.4%
O=[N+]([O-])c1cc(Br)cc(C=Nc2ccc3c(c2)OCO3)c1O | -10.2% | 14.1µM* | ? | ? | -5.5% | 9.4%
SMILES | L3MBTL1 block | BLM inh | KDM4E inh | RECQ1 helicase | APEX1 inh | TDP1 block
CCN(CC)CCC[C@H](C)Nc1c2ccc(Cl)cc2nc2ccc(OC)cc12 | · | -10.5%[21.4 µM] | ? | -5.0%[25.9 µM] | · | -4.6%[21 µM]
Cc1ccc(/C=C/C(=O)c2ccccc(=O)c2O)cc1C | -14.0% | -9.9% | 28.2µM* | -14.5% | ? | 10.5%
O=C(CCC(=O)Nc1ccc(F)cc1)N/N=C/c1ccc(O)cc1 | · | -2.4% | · | · | -12.3% | ·
Cc1ccc(C(=O)OCC(=O)NCc2ccccc2)cc1S(=O)(=O)N1CCCCC1 | 1.9% | · | · | · | -2.0% | -4.7%
Cc1ccc(Nc2nc(N)nc(CSc3nnnn3-c3ccccc3)n2)cc1 | -1.2% | -17.2% | 5.0% | -19.6% | 26.1% | 79.4µM*
Cc1ccc(Cl)cc1NS(=O)(=O)c1cc2c(cc1Cl)CCC(=O)N2 | · | · | · | · | · | 1.7%
O=C(O)c1ccc2nc(-c3ccco3)c(-c3ccco3)nc2c1 | 2.24µM* | -1.1% | 1.5% | -13.9% | ? | -10.8%
O=C(/C=C/c1ccco1)NC(=S)Nc1ccc(N2CCCC2)cc1 | ? | -4.1% | 11.2µM* | i | -8.8% | 13.7%
CCCCCNc1oc(-c2cccc3ccccc23)nc1C#N | · | · | · | · | -6.2% | ·
Cc1ccc(NC(=O)COc2ccc(/C=N/NC(=O)CSCc3ccccc3)cc2)cc1 | -0.2% | -6.6% | -10.4% | 3.3% | ? | 56.2µM*
Oc1ccc(/C=N/N=C/c2ccc(O)cc2)cc1 | -2.9% | -4.5% | 3.6% | i | -10.9% | -2.5%
Oc1ccc(/C=N/Nc2nc(N3CCCC3)nc(N3CCCC3)n2)cc1O | -9.1% | -4.7% | 17.8µM* | i | -1.2% | 4.8%
CN(C)c1ccc(CC2C(=O)Nc3ccccc32)cc1 (centres undefined) | ? | -4.5% | 3.16µM* | -7.1% | 1.1% | 3.7%
Cc1cc(O)c(-c2cc(O)c(C)cc2O)cc1O | -20.5% | -3.9% | ? | i | -4.4% | 7.6%
CCOC(=O)c1cc(C)[nH]c(=S)c1C#N | -6.0% | -0.8% | 17.8µM* | -6.1% | -0.5% | 7.3%
CC(C)(O)c1cc(=O)sc2nc3ccccc3n12 | 2.9% | 2.7% | -3.7% | -5.0% | 6.7% | -4.9%
O=C(O)c1cc(Br)ccn1 | · | -7.7% | 17.8µM* | -7.1% | 0.6% | 1.2%
COc1ccc(C2Nc3ccccc3C(=O)N2Cc2ccccc2)cc1COc1ccc([N+](=O)[O-])cc1 (centres undefined) | · | · | · | · | · | 1.9%
COc1ccc(CN(Cc2ccccc2)C(=O)c2ccccc2O)cc1 | · | · | · | · | · | 11.2µM*
Cc1[nH]n(-c2ccccc2)c(=S)c1C=Nc1ccc([N+](=O)[O-])cc1 | 2.7% | -1.2% | 6.31µM* | -16.4% | 0.8% | 9.1%
Cn1nnnc1SCC1=C(C(=O)O)N2C(=O)C(NC(=O)C(O)c3ccccc3)C2SC1 (centres undefined) | · | -7.7% | ? | i | -1.4% | ?
CC(=O)Nc1cc(NC(C)=O)cc(C(=O)OCC(=O)N(c2ccccc2)C2CCS(=O)(=O)C2)c1 (centres undefined) | -9.6% | · | · | · | -35.3% | 44.7µM*
c1ccc2sc(SN3CCOCC3)nc2c1 | 5.8% | -0.6% | 12.6µM* | i | 0.6% | 6.9%
CC1(C)CC(=O)C2=C(C1)c1c(ccc3ccccc13)NC2c1cc([N+](=O)[O-])cc([N+](=O)[O-])c1O (centres undefined) | -26.3% | 22.4µM* | 7.1% | i | -5.3% | 4.8%
Cc1cc2c(s1)c1cnn(Cc3ccc(F)cc3)c(=O)c1n2C | · | · | · | · | · | 50.1µM*
